PubChem BioAssay AID1159580 (chemical genetic matrix, 2015)
Hit rate of the full screen: of about 5,500 compounds, about 2,000 (36%) were called active. About 18% were inconclusive and are not listed. Rule as the data show it: active = normalized growth mostly below about 0.91 (no sharp cut-off); inconclusive = no clear call, values can overlap the other calls; inactive = mostly above about 0.92. The list shows a part of the results.

Test: chemical genetic growth profiling, strain panel (AID 1159580);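 also: tested at 20 µM; growth read once vehicle control cultures reached saturation at 30 °C; 1 = growth at the plate median or of vehicle wells; lower values mean less growth of the strain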
Settings: S. cerevisiae deletion strains, growth OD

Measured: normalized growth

CC(=O)O[C@@H]1CC[C@]2(C)C3CC[C@]4(C)C(=O)CCC4C3CC[C@H]2C1 (stereo partly specified)
active: locus YBR009C, strain hhf1, hits give low values 0.866 | locus YDL035C, strain GPR1, hits give low values 0.85 | locus YDR162C, strain NBP2, hits give low values 0.661 | locus YDR502C, strain sam2, hits give low values 0.883 | locus YGR135W, strain pre9, hits give low values 0.876 | locus YIL066C, strain RNR3, hits give low values 0.852 | locus YLR262C, strain YPT6 (second series), hits give low values 0.725 | locus YLR320W, strain mms22, hits give low values 0.868 | locus YML032C, strain rad52, hits give low values 0.885 | locus YMR205C, strain PFK2, hits give low values 0.867 | locus YNL307C, strain MCK1, hits give low values 0.848 | locus YNR052C, strain pop2, hits give low values 0.877 | locus YOL147C, strain pex11, hits give low values 0.865 | locus YOR001W, strain rrp6, hits give low values 0.891 | locus YOR184W, strain ser1, hits give low values 0.713 | locus YOR270C, strain vph1, hits give low values 0.72
inactive: locus YAL021C, strain ccr4, hits give low values 0.944 | locus YAL026C, strain drs2, hits give low values 0.967 | locus YAL030W, strain snc1, hits give low values 1.01 | locus YBL061C, strain skt5, hits give low values 0.988 | locus YBR021W, strain FUR4, hits give low values 0.861 | locus YBR023C, strain chs3, hits give low values 0.98 | locus YBR171W, strain sec66, hits give low values 0.97 | locus YBR229C, strain ROT2, hits give low values 0.934 | locus YBR231C, strain swc5, hits give low values 1.01 | locus YBR279W, strain paf1, hits give low values 1 | locus YCL011C, strain gbp2, hits give low values 0.973 | locus YCL016C, strain dcc1, hits give low values 1.02 | locus YCL029C, strain bik1, hits give low values 0.987 | locus YCL061C, strain MRC1, hits give low values 0.979 | locus YCL069W, strain vba3, hits give low values 0.96 | locus YCR088W, strain abp1, hits give low values 0.984 | locus YDL005C, strain med2, hits give low values 1 | locus YDL040C, strain nat1, hits give low values 0.982 | locus YDL074C, strain BRE1, hits give low values 0.867 | locus YDL101C, strain DUN1, hits give low values 0.964 | locus YDL185W, strain tfp1, hits give low values 0.981 | locus YDL192W, strain arf1, hits give low values 0.937 | locus YDR001C, strain nth1, hits give low values 0.997 | locus YDR069C, strain doa4, hits give low values 0.969 | locus YDR101C, strain arx1, hits give low values 0.995 | locus YDR137W, strain rgp1, hits give low values 0.876 | locus YDR150W, strain NUM1, hits give low values 0.992 | locus YDR159W, strain sac3, hits give low values 0.931 | locus YDR195W, strain ref2 1.07 | locus YDR297W, strain sur2, hits give low values 1.01 | locus YDR318W, strain mcm21, hits give low values 0.942 | locus YDR334W, strain swr1, hits give low values 0.972 | locus YDR335W, strain msn5, hits give low values 0.995 | locus YDR388W, hits give low values 0.939 | locus YDR392W, strain spt3, hits give low values 0.929 | locus YEL003W, strain gim4, hits give low values 0.965 | locus YEL037C, strain rad23, hits give low values 0.985 | locus YEL061C, strain CIN8 (second series), hits give low values 0.988 | locus YEL061C, strain CIN8, hits give low values 0.983 | locus YER015W, strain faa2, hits give low values 0.996 | locus YER016W, strain bim1, hits give low values 1.03 | locus YER110C, hits give low values 0.996 | locus YER111C, strain swi4, hits give low values 0.986 | locus YER155C, strain BEM2 (second series), hits give low values 0.992 | locus YER155C, strain BEM2, hits give low values 1.01 | locus YER167W, strain BCK2, hits give low values 0.947 | locus YFR010W, strain ubp6, hits give low values 0.972 | locus YGL078C, strain dbp3, hits give low values 0.948 | locus YGL086W, strain mad1, hits give low values 0.987 | locus YGL167C, strain pmr1, hits give low values 0.999 | locus YGL173C, strain kem1, hits give low values 0.953 | locus YGL227W, strain vid30, hits give low values 0.989 | locus YGL240W, strain doc1, hits give low values 0.985 | locus YGL248W, strain PDE1, hits give low values 0.959 | locus YGL253W, strain hxk2, hits give low values 0.966 | locus YGR252W, strain gcn5, hits give low values 0.83 | locus YHR013C, strain ard1, hits give low values 1.05 | locus YHR027C, strain rpn1, hits give low values 0.977 | locus YHR030C, strain SLT2, hits give low values 0.999 | locus YHR079C, strain IRE1 (second series), hits give low values 0.987 | locus YHR094C, strain hxt1, hits give low values 0.978 | locus YHR129C, strain ARP1, hits give low values 0.974 | locus YHR142W, strain chs7, hits give low values 0.943 | locus YHR200W, strain rpn10, hits give low values 0.978 | locus YIL073C, strain SPO22, hits give low values 0.872 | locus YIL125W, strain kgd1, hits give low values 0.981 | locus YIR030C, strain dcg1, hits give low values 0.967 | locus YJL092W, strain hpr5, hits give low values 0.986 | locus YJL095W, strain BCK1 (second series), hits give low values 0.949 | locus YJL095W, strain BCK1, hits give low values 0.828 | locus YJL115W, strain asf1, hits give low values 0.991 | locus YJL129C, strain trk1, hits give low values 0.942 | locus YJL134W, strain LCB3, hits give low values 0.951 | locus YJL154C, strain vps35, hits give low values 0.988 | locus YJL164C, strain tpk1, hits give low values 0.949 | locus YJL166W, strain qcr8, hits give low values 0.922 | locus YJL168C, strain set2, hits give low values 0.995 | locus YJL187C, strain SWE1 (second series), hits give low values 0.955 | locus YJR043C, strain POL32, hits give low values 0.962 | locus YJR075W, strain HOC1, hits give low values 0.982 | locus YKL009W, strain mrt4, hits give low values 0.941 | locus YKL068W, hits give low values 0.979 | locus YKL085W, strain MDH1 (second series), hits give low values 0.954 | locus YKL085W, strain MDH1, hits give low values 0.954 | locus YKL160W, strain elf1, hits give low values 1.03 | locus YKL190W, strain CNB1, hits give low values 0.973 | locus YKR001C, strain vps1, hits give low values 0.984 | locus YKR026C, strain gcn3, hits give low values 0.982 | locus YKR091W, strain srl3, hits give low values 0.989 | locus YLL001W, strain dnm1, hits give low values 0.974 | locus YLL026W, hits give low values 0.999 | locus YLL041C, strain sdh2, hits give low values 0.986 | locus YLR027C, strain aat2, hits give low values 0.962 | locus YLR039C, strain RIC1, hits give low values 0.772 | locus YLR058C, strain SHM2, hits give low values 0.96 | locus YLR102C, strain apc9, hits give low values 0.991 | locus YLR221C, strain rsa3, hits give low values 0.91 | locus YLR258W, strain gsy2, hits give low values 0.974 | locus YLR262C, strain YPT6, hits give low values 0.672 | locus YLR268W, strain sec22, hits give low values 0.979 | locus YLR330W, strain CHS5, hits give low values 0.933 | locus YLR342W, strain FKS1 (second series), hits give low values 0.804 | locus YLR342W, strain FKS1, hits give low values 0.962 | locus YLR357W, strain rsc2, hits give low values 1.02 | locus YLR370C, strain arc18, hits give low values 1.02 | locus YLR371W, strain rom2, hits give low values 0.992 | locus YLR384C, strain iki3, hits give low values 1.02 | locus YLR418C, strain cdc73, hits give low values 0.843 | locus YML016C, strain PPZ1, hits give low values 0.969 | locus YML120C, strain ndi1, hits give low values 0.943 | locus YML124C, strain tub3, hits give low values 1 | locus YMR058W, strain fet3, hits give low values 0.95 | locus YMR078C, strain ctf18, hits give low values 1 | locus YMR125W, strain sto1, hits give low values 1 | locus YMR129W, hits give low values 1 | locus YMR223W, strain ubp8, hits give low values 0.916 | locus YMR231W, strain pep5, hits give low values 0.993 | locus YMR307W, strain GAS1, hits give low values 0.797 | locus YNL067W, strain RPL9B, hits give low values 1 | locus YNL071W, strain lat1, hits give low values 0.949 | locus YNL209W, strain ssb2, hits give low values 0.989 | locus YNL233W, strain BNI4, hits give low values 0.941 | locus YNL248C, strain rpa49, hits give low values 0.963 | locus YNL250W, strain rad50, hits give low values 0.963 | locus YNL271C, strain bni1, hits give low values 0.979 | locus YNL298W, strain CLA4, hits give low values 0.913 | locus YNL322C, strain KRE1 (second series), hits give low values 1.02 | locus YNR049C, strain mso1, hits give low values 1.01 | locus YOL012C, strain htz1 1.51 | locus YOR061W, strain CKA2, hits give low values 0.942 | locus YOR069W, strain VPS5, hits give low values 0.977 | locus YOR070C, strain gyp1, hits give low values 1 | locus YOR080W, strain dia2, hits give low values 1.01 | locus YOR083W, strain WHI5, hits give low values 0.975 | locus YOR106W, strain vam3, hits give low values 0.978 | locus YOR136W, strain idh2, hits give low values 0.998 | locus YOR144C, strain elg1, hits give low values 1 | locus YOR265W, strain rbl2, hits give low values 0.983 | locus YOR290C, strain snf2, hits give low values 0.958 | locus YOR316C, strain cot1, hits give low values 0.986 | locus YPL051W, strain arl3, hits give low values 1 | locus YPL078C, strain atp4, hits give low values 0.964 | locus YPL106C, strain sse1, hits give low values 1.03 | locus YPL240C, strain hsp82, hits give low values 0.99 | locus YPL241C, strain CIN2, hits give low values 0.985 | locus YPR119W, strain clb2, hits give low values 0.994 | locus YPR141C, strain kar3, hits give low values 0.991 | locus YPR163C, strain tif3, hits give low values 0.981 | locus YPR167C, strain met16, hits give low values 0.942 | strain wtn01, hits give low values 1.01
